Source: PubChem BioAssay (National Center for Advancing Translational Sciences (NCATS))
Rows were chosen to be rich in hits. Some 5.5% of all compounds tested hit in one or more screens of this group.
RORgamma inh – blocks mouse ROR gamma transcriptional activity; P51450; Drosophila S2 Gal4-RORgamma UAS-luciferase reporter, 20 h; Potency, µM (series often up to 53.6 µM), for the others: at the top dose activity change, negative = inhibition, most hits filed as inhibitors; actives 5.4% (n = 310,000); also: potency is read from the fitted curve at half-maximal effect; % is scaled to controls: 0 for no effect and ±100 for the full control effect; nearly all actives have a fitted effect of over 60% in size
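In this cell-based reporter format, copper sulfate (700 uM final) drives Gal4–ROR gamma fusion expression from a metallothionein promoter in Drosophila Schneider cells; compounds preincubated 1 hr, reporter read after 20 hr at ambient temperature.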
MBNL1 CUG block – blocks human MBNL1 binding to CUG repeat RNA. Potency, µM (series often up to 57.5 µM), without a hit: at the highest dose activity change, negative = inhibition, usual class: inhibitors. AID 2675. Q9NR56. actives 0.036% (n = 280,000). TR-FRET MBNL1-His/biotin-(CUG)12 binding, 665/545 ratio; active = well fitted inhibition curve with a large enough effect in the signal ratio, with a control signal flat, not every such curve was filed as active; inconclusive = small, poorly fitted or top-dose-only effect, or effect the other way, or a change in a side signal; inactive = no such curve, though single readings can be large or run the other way; the % refers to the signal ratio; also: potency is read from the fitted curve at half-maximal effect; % is scaled to controls: 0 for no effect and ±100 for the full control effect
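Compounds (final 92 nM to 58 uM) are added to His-tagged MBNL1 and biotin-(CUG)12, then terbium anti-His antibody and streptavidin-XL665 (5 nM final). After 60 min at room temperature, the 665/545 nm ratio is read.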
CtBP-E1A blk – blocks the CtBP interaction with E1A; AlphaScreen GST-E1A/His-CtBP binding, 1536-well; stronger effect = lower value; activity change, % (test concentration not listed); actives 0.49% (n = 340,000); in the data active = activity change below about -65%; inconclusive = mostly about -30% to -63%; also: % is scaled to controls: 0 for no effect and ±100 for the full control effect
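GST-E1A and His-tagged CtBP (125 nM each as 5X stock) were preincubated with pin-transferred compound for 2 h at 37 °C in the dark, then glutathione donor and nickel acceptor beads were added for 1 h before AlphaScreen reading.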
Six1-Eya2 blk – Six1/Eya2 interaction inhibition | AlphaScreen GST-Six1/His-Eya2 binding, biochemical; stronger effect = lower value | activity change, % (test concentration not listed) | actives 0.56% (n = 360,000) | AID 651725; in the data active = activity change below about -65%; inconclusive = mostly about -30% to -63%; also: % is scaled to controls: 0 for no effect and ±100 for the full control effect
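Compounds are tested against tagged Six1 and Eya2 proteins bridged by glutathione donor and nickel acceptor beads; after a one-hour incubation at 37 °C without light, AlphaScreen emission is recorded.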
CBFb-RUNX1 inh – inhibitors of human CBF-beta and RUNX1 interaction; Q01196+Q13951; AlphaScreen CBFb-His/RUNX1-biotin binding, biochemical; Potency, µM (titrated, usually from 59.8 µM), inactives show top-dose activity, negative = inhibition, most hits filed as inhibitors; 230,000 tested, under 10 active; also: % of control where 0% means no effect
Target sequence (Q01196 whole entry, looked up): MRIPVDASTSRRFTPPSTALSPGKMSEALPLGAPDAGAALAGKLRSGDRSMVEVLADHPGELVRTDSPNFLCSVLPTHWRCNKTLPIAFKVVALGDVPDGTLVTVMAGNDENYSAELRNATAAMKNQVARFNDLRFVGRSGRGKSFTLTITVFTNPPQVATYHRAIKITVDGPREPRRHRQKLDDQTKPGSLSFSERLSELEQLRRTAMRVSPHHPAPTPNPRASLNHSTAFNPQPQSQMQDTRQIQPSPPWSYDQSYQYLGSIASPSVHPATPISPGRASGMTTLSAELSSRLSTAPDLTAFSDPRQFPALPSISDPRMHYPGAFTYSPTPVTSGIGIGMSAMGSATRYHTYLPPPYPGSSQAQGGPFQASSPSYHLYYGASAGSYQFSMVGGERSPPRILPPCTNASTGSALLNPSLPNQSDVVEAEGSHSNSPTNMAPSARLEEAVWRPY
Target sequence (Q13951 whole entry, looked up): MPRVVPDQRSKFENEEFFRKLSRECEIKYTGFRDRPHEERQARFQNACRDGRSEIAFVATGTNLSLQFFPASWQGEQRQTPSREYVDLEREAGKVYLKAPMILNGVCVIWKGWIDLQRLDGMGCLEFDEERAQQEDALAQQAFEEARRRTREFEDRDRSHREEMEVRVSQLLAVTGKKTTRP
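Proteins preincubated together for 20 min at RT before compound addition; 15 min later, nickel and streptavidin beads were added and left 90 min prior to AlphaScreen measurement.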
Gal4-VP16 FLuc – inhibits Gal4-VP16 luciferase reporter, ROR gamma counter-screen; Drosophila S2 Gal4-VP16 UAS-luciferase, luminescence, 20 h; Potency, µM (series often up to 53.6 µM), without a hit: top-dose activity, negative = inhibition, most hits filed as inhibitors; actives 3.5% (n = 310,000); AID 2546;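 also: Gal4-VP16 expression switched on by copper sulfate through the metallothionein promoter; potency is read from the fitted curve at half-maximal effect; % is scaled to controls: 0 for no effect and ±100 for the full control effect; nearly all actives have a fitted effect of over 50% in size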
* hit, by the source's call; ? = inconclusive; nt = no result given; [ ] = another dose, or the depositor's remark. Unless noted, calls follow the shape of the dose curve; as a rule, active = well fitted curve in the direction sought with a large enough effect; inconclusive = small, poorly fitted or top-dose-only effect, or another doubt; inactive = no such curve, though single readings can be large; an effect the other way counts as inactive or inconclusive.

SMILES | RORgamma inh | MBNL1 CUG block | CtBP-E1A blk | Six1-Eya2 blk | CBFb-RUNX1 inh | Gal4-VP16 FLuc
COc1ccc(CC(=O)NCc2ccccn2)cc1OC | 11µM* | 5% | -5 | -3 | -4% | -6%
COC(=O)CN(c1ccccc1)S(=O)(=O)c1cc(Br)ccc1OC | 7% | -6% | 2 | 2 | 10% | 3%
COc1cccc(/C=N/n2c(COc3ccccc3)n[nH]c2=S)c1 | 7.1µM* | -1% | -7 | 0 | nt | ?
COc1ccc(/C(C)=N/NC(=S)Nc2cc(C)ccc2C)cc1 | 2.8µM* | -3% | -23 | -2 | -1% | 11µM*
O=C(NC(=S)NCCc1ccccc1)c1ccccc1F | 18µM* | 21% | 28 | 15 | nt | ?
COCCCNC(=O)c1ccc2c(=O)n(C3CCCC3)c(=S)[nH]c2c1 | 14µM* | 4% | -1 | -10 | 4% | ?
CN(C)c1nc(Oc2ccc(OCCOc3ccccc3)nn2)nc(N(C)C)n1 | -1% | 0% | -12 | -2 | 0% | -4%
Cc1ccc2oc(Nc3nc(C)c(C)c(C)n3)nc2c1 | ? | 0% | nt | 0 | -6% | 6%
COC(=O)/C=C1\S/C(=N/NC(=O)c2ccccc2)NC1=O | 11µM* | ? | -2 | -1 | -1% | 11µM*
O=C1/C(=C/c2cccnc2)SC(=S)N1c1ccc(F)cc1 | 11µM* | 3% | 17 | 6 | 0% | -11%
Cc1cccc(C)c1NC(=S)Nc1ccc(F)cc1 | 10µM* | -5% | 20 | 5 | 1% | ?
CC1CCCCC1NC(=O)CN1CCC(NC(=O)c2cccc(F)c2)CC1 (centres undefined) | -18% | -8% | 0 | -12 | nt | 6%
COc1ccccc1-n1c(-c2ccccc2)n[nH]c1=S | 7.1µM* | 0% | -1 | 2 | 0% | ?
O=c1c2c3c(sc2n2c(=S)[nH]nc2n1-c1ccccc1)CCC3 | 0% | -10% | -2 | 0 | 13% | 6%
Cc1ccc(C)c(NC(=O)c2ccccc2O)c1 | ? | 2% | -8 | -15 | 11% | ?
O=C(N/N=C/c1ccc2c(c1)OCO2)c1cc(-c2ccccc2)nc2ccccc12 | ? | nt | -6 | -21 | 4% | ?
O=C(/C=C/c1ccco1)NC(=S)Nc1ccccn1 | 10µM* | 21% | -1 | -3 | -6% | ?
O=C(Nc1cnc2ccccn2c1=O)c1ccc(Cl)cc1Cl | 2.5µM* | ? | nt | 0 | 2% | ?
CN1CCN(c2ccccc2NC(=O)c2cc3c(s2)-c2ccccc2OC3)CC1 | -41% | ? | -79* | -1 | 25% | -10%
CN(Cc1cccc(Cl)c1)C(=O)C1CSC2(C)CCC(=O)N12 (centres undefined) | 8% | 2% | -3 | 1 | nt | 12%
Cc1ccccc1OCCn1cc(C(=S)N2CCCC2)c2ccccc21 | nt | nt | -23 | -24 | nt | nt
CC(C)(C)c1ccc(NC(=S)NCc2cccs2)cc1 | 7.1µM* | -2% | 0 | -4 | 1% | 10µM*
COc1ccc(NC(=O)N2CCCC3(CCN(S(=O)(=O)c4ccccc4)CC3)C2)cc1 | -25% | nt | nt | nt | nt | -1%
CCOc1ccccc1NC(=O)c1nc(S(=O)(=O)Cc2cccc(C)c2)ncc1Cl | 8.9µM* | -1% | 2 | 8 | nt | 2.5µM*
CC(=O)c1cc2c(cc1NC(=O)CSc1ccc(S(=O)(=O)N(C)C)cn1)OCO2 | nt | nt | 15 | 0 | nt | nt
SMILES | RORgamma inh | MBNL1 CUG block | CtBP-E1A blk | Six1-Eya2 blk | CBFb-RUNX1 inh | Gal4-VP16 FLuc
COCCCNC(=O)c1ccc2c(=O)n(CC3CCCO3)c(=S)[nH]c2c1 (centres undefined) | -23% | 8% | -13 | -8 | -2% | -9%
O=C(CSc1nnc(CNc2ccc(Cl)cc2)o1)Nc1nc2ccccc2s1 | 14µM* | 0% | -1 | -1 | -7% | ?
COc1cc(/C=C/C(=O)N2CCCC2)cc(OC)c1OC | 0% | 10% | 2 | -2 | 2% | -4%
Fc1ccc(-c2n[nH]c(=S)n2CC2CCCO2)cc1 (centres undefined) | 11µM* | 2% | 0 | 0 | 0% | ?
CC(C)Oc1cccc(C(=O)NC(=S)Nc2ccccc2)c1 | ? | -5% | 2 | -7 | -15% | 5µM*
Cn1nc(-c2ccccn2)nc2c(=O)n(C)c(=O)nc1-2 | 0.45µM* | ? | ? | -28 | nt | 0.56µM*
O=C(COc1ccccc1[N+](=O)[O-])N/N=C/c1ccc(O)c([N+](=O)[O-])c1 | 41% | ? | -9 | -5 | -22% | -13%
CC1=NN(C(=O)c2ccc(Cn3nc(C)c([N+](=O)[O-])c3C)cc2)C(O)(C(F)(F)F)C1 (centres undefined) | 11µM* | -1% | -18 | -8 | -4% | 11µM*
COc1ccc(Cc2nnc(SCC(=O)Nc3ncc(C)s3)o2)cc1 | -2% | 2% | 4 | -1 | 6% | ?
CCOC(=O)CNC(=O)CSc1nnc(NC(=O)c2ccc3c(c2)OCO3)s1 | 7.1µM* | -4% | 0 | 1 | nt | ?
Cc1cc2nc(-c3ccccc3)c(CC(C)(C)C)n2c(C)c1Br | nt | nt | 3 | -2 | nt | nt
CCCCNC(=O)NNc1nc(Cl)cc(C)c1C#N | -26% | -12% | 0 | 0 | 8% | 14µM*
COc1cccc(OC)c1-c1cc(C(=O)NC2(C(=O)O)C3CC4CC(C3)CC2C4)nn1-c1ccc(C(=O)N(C)CCCN(C)C)cc1C(C)C (centres undefined) | -8% | nt | nt | nt | 27% | 2%
COc1ccc(/C=N/NC(=O)c2ccc(N(C)S(=O)(=O)c3ccccc3)cc2)c(OC)c1 | 10µM* | 1% | nt | -1 | -2% | -5%
COc1ccc(-c2noc(CCC(=O)Nc3cccc(C)c3)n2)cc1 | 0.28µM* | 0% | 18 | 1 | 2% | ?
CCc1nnc(NC2=NCCC2)s1 | -24% | -14% | 2 | 6 | -8% | 18µM*
COc1ccc(NS(=O)(=O)c2cc(C(=O)N3CCN(C/C=C/c4ccccc4)CC3)ccc2C)cc1 | nt | nt | -1 | ? | nt | nt
COc1cc2c(cc1O)C(Cc1ccc(O)cc1)[N+](C)(C)CC2 (centres undefined) | 5% | nt | nt | nt | 9% | 5%
CCc1cc(SC#N)cc(CC)c1NC(=O)CCl | ? | -28% | -16 | -18 | 11% | 20µM*
C=CC1=C(C)C2=Cc3c(C=C)c(C)c4[n]3[Sn+2][n]3c(c(C)c(CCC(=O)O)c3=CC3=NC(=C4)C(C)=C3CCC(=O)O)=CC1=N2 | -15% | nt | nt | nt | -25%[21.7 µM] | -12%
CCC1=C2CC[C@H]3C(=O)N(c4ccccc4)C(=O)[C@H]3[C@H]2[C@@]2(C)C(=O)N(CC(=O)OC)C(=O)N2C1=O | 3% | nt | nt | nt | 5% | 2%
